Results as given in PubChem BioAssay (NCATS).
Values joined by “and” are separate entries in the source; they are usually repeats but may differ in a detail not shown here. Identical values can stand only once. Inconclusive results are not listed. Entries that show only a call come without a potency. Active and inactive are the calls of the source. Unless noted, calls come from the whole dose curve.

Experiments:
[1] = qHTS for Inhibitors of the Functional Ribonucleoprotein Complex (vRNP) of Lassa (LASV) Arenavirus: LASV Primary Screen - GLuc reporter signal (AID 1347082; calls by dose curve; tested in HEK293 reporter line; note: nearly all actives have a fitted effect of over 60% in size)
[2] = qHTS for Inhibitors of the Functional Ribonucleoprotein Complex (vRNP) of Lassa (LASV) Arenavirus: Viability assay - alamar blue signal for LASV Primary Screen (AID 1347083; calls by dose curve; tested in HEK293 reporter line; note: nearly all actives have a fitted effect of over 80% in size)
[3] = qHTS for Inhibitors of the Functional Ribonucleoprotein Complex (vRNP) of Lymphocytic Choriomeningitis Arenaviruses (LCMV): Viability assay - alamar blue signal for LCMV Primary Screen (AID 1347085; calls by dose curve; tested in HEK293 reporter line; note: nearly all actives have a fitted effect of over 80% in size)
[4] = biological target: Nucleoprotein (Lymphocytic choriomeningitis virus (strain Armstrong)) (UniProt P09992); assay: qHTS for Inhibitors of the Functional Ribonucleoprotein Complex (vRNP) of Lymphocytic Choriomeningitis Arenaviruses (LCMV): LCMV Primary Screen - GLuc reporter signal (AID 1347086); note: nearly all actives have a fitted effect of over 70% in size
Nucleoprotein (Lymphocytic choriomeningitis virus (strain Armstrong)), sequence (P09992 whole entry, looked up): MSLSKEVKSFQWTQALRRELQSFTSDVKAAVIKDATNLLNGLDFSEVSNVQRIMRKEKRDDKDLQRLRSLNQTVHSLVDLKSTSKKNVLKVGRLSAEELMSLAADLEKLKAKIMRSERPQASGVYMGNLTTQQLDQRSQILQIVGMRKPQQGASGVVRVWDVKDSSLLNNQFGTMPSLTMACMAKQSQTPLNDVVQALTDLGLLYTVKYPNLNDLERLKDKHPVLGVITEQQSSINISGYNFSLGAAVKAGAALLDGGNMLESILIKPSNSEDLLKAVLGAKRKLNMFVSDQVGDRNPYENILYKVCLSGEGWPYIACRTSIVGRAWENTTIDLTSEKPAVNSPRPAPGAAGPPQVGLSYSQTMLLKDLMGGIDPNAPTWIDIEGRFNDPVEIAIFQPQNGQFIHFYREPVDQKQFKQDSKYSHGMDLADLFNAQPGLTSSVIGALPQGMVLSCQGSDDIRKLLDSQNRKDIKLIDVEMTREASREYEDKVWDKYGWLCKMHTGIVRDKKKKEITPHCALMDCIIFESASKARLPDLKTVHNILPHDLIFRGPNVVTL

[5] = Cytotoxicity counterscreen for inhibitors of SARS-CoV-2 cell entry (AID 1645845); note: nearly all actives have a fitted effect of over 50% in size
Summary of the method: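 Counterscreen run in the same HEK293-ACE2 line as the pseudotyped-particle entry assay, without particles. Viability after 48 h at 37 C was read as ATP luminescence, scaled between cell-containing and cell-free wells.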

[6] = Primary qHTS for small molecule stabilizers of the endoplasmic reticulum resident proteome: Secreted ER Calcium Modulated Protein (SERCaMP) assay (AID 1508630; active = well fitted curve in the direction sought with a large enough effect; an effect the other way counts as inactive or inconclusive)
Summary of the method: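 The SH-SY5Y reporter protocol was run at 3 concentrations up to 38.3 uM (primary) or 11 concentrations (follow-up): 16 h compound, 100 nM thapsigargin for 4 h, then extracellular luciferase luminescence.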

[7] = qHTS profiling of the MIPE4 collection as inhibitors of Plasmodium falciparum (3D7) proliferation (AID 743344; call rule not given here); conditions: P. falciparum 3D7 in erythrocytes, SYBR Green DNA fluorescence, 72 h; at 28.5 µM (top of the series) unless noted
Summary of the method: (§1)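 Parasite DNA was quantified by SYBR Green I fluorescence (ex 485, em 535 nm) after overnight lysis in saponin/Triton buffer at room temperature. Cultures at 0.3% parasitemia and 2.5% hematocrit were first exposed to compound for 72 h at 37 C; signals were normalised to artemisinin (0.29 uM) and vehicle wells.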

[8] = qHTS profiling of the MIPE4 collection as inhibitors of Plasmodium falciparum (HB3) proliferation (AID 743347; call rule not given here); conditions: P. falciparum HB3 in erythrocytes, SYBR Green DNA, 72 h; at 28.5 µM (top of the series) unless noted
Summary of the method: as §1

[9] = Confirmatory qHTS to identify inhibitors of SARS-CoV-2 cell entry (AID 1645844); note: potency is the fitted concentration of half-maximal effect; nearly all actives have a fitted effect of over 45% in size
Summary of the method: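 HEK293-ACE2, overnight seeding; cpd 1 h, 37C/5% CO2; + SARS-CoV-2-S MLV PP (Wuhan-Hu-1, ΔC19); 48 h; Bright-Glo luminescence. Data normalised to S PP and bald PP wells.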

[10] = VSVG counterscreen qHTS to identify inhibitors of SARS-CoV-2 cell entry (AID 1645847); note: potency is the fitted concentration of half-maximal effect; nearly all actives have a fitted effect of over 65% in size
Summary of the method: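 HEK293-ACE2 cells (Expi293F, human ACE2) pretreated 1 h with compound, then infected with MLV-based VSV-G pseudotyped particles for 48 h at 37 C; luciferase luminescence normalized to VSV-G PP and bald PP wells.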

[11] = Stat Signaling Pathway (AID 446; active = well fitted curve in either direction with a large enough effect, not every such curve was filed as active;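 note: ME-180 cervical cancer cells given 40 pM IL-6 alongside compound; SIE-controlled beta-lactamase reporter measured as 460/530 nm FRET emission ratio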)
Summary of the method: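 Overnight-plated ME-180 cells bearing a STAT Inducible Element beta-lactamase reporter; 5 h co-exposure to compound and 40 pM IL-6; values normalized to 300 pM IL-6 and 125 nM JAK inhibitor controls.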

[12] = biological target: Glucocorticoid receptor (Homo sapiens) (UniProt P04150); assay: GR-GFP Redistribution (AID 450;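 active = compounds whose dose series gives a full or clear partial fitted curve of increased nuclear translocation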; note: potency is the fitted concentration of half-maximal effect); conditions: U2OS GR-GFP nuclear translocation, laser cytometry, 2 h
Glucocorticoid receptor (Homo sapiens), sequence (P04150 whole entry, looked up): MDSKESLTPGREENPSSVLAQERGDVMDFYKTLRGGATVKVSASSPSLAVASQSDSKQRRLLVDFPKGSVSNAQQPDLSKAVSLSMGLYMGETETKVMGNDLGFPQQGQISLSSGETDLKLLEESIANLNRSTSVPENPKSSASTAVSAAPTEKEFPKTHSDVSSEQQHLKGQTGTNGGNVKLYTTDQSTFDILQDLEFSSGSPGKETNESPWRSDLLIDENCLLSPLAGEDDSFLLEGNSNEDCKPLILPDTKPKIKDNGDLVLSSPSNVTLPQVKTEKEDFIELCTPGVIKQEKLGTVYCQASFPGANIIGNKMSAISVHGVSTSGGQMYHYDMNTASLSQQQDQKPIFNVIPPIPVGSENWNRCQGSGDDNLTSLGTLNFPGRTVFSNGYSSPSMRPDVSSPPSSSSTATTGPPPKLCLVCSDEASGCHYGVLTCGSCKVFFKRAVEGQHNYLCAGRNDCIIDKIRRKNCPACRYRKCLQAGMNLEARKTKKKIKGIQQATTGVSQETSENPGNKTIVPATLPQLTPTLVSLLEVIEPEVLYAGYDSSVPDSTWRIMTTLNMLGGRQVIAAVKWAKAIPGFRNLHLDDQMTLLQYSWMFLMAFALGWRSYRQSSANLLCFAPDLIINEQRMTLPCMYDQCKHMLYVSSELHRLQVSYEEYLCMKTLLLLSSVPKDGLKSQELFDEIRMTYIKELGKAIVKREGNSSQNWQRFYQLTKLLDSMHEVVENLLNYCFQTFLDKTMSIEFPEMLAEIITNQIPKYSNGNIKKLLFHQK

[13] = Confirmation and Secondary Assay for Modulators of Hemoglobin Beta Chain Splicing at IVS2 654 locus (AID 910; active = well fitted curve in the direction sought with a large enough effect; an effect the other way counts as inactive or inconclusive;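 note: HeLa cells stably carrying EGFP split by mutant beta-globin IVS2-654 intron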)
Summary of the method: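 HeLa cells stably expressing EGFP interrupted by β-globin IVS2-654 intron, seeded overnight in Opti-MEM/2% FCS, then treated 2 days at 37 °C. Restored splicing read as total peak GFP intensity per well by laser scanning cytometry (488 nm excitation, 500–520 nm emission); 500 nM antisense PNA as control.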

[14] = Confirmation and Secondary Assay for Modulators of Hemoglobin Beta Chain Splicing at IVS2 705 locus (AID 930; active = well fitted curve in the direction sought with a large enough effect; an effect the other way counts as inactive or inconclusive;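 note: HeLa cells stably expressing the EGFP-705 splicing reporter; GFP fluorescence per well restored by corrected splicing of the IVS2-705 intron in EGFP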)
Summary of the method: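 Stable HeLa line with EGFP disrupted by mutant beta-globin intron 2 (705). Overnight attachment, then 2 days of compound at 37C, 5% CO2. Signal: peak GFP intensity summed over objects 5-250 µm.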

[15] = qHTS Assay for Lipid Storage Modulators (AID 1519); conditions: Drosophila S3 cells, BODIPY lipid droplet/cell ratio, laser cytometry, cells loaded with oleic acid
Summary of the method: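 Cells seeded at 5,000 per well were treated with compounds over a concentration series and loaded with oleic acid (400 uM, as added). Lipid droplet fluorescence (488 nm excitation, 500-530 nm channel) was read by laser-scanning cytometry and normalized to 20 uM Triacsin C.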

[16] = biological target: Rap guanine nucleotide exchange factor 3 (Homo sapiens) (UniProt O95398); assay: Confirmatory qHTS for agonist of cAMP-regulated guanine nucleotide exchange factor 3 (EPAC1) (AID 1645881; active = well fitted curve in the direction sought with a large enough effect; an effect the other way counts as inactive or inconclusive;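 note: EPAC1 catalysed release of BODIPY-GDP from Rap1B seen as fluorescence loss; nearly all actives have a fitted effect of over 75% in size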)
Rap guanine nucleotide exchange factor 3 (Homo sapiens), sequence (O95398 whole entry, looked up): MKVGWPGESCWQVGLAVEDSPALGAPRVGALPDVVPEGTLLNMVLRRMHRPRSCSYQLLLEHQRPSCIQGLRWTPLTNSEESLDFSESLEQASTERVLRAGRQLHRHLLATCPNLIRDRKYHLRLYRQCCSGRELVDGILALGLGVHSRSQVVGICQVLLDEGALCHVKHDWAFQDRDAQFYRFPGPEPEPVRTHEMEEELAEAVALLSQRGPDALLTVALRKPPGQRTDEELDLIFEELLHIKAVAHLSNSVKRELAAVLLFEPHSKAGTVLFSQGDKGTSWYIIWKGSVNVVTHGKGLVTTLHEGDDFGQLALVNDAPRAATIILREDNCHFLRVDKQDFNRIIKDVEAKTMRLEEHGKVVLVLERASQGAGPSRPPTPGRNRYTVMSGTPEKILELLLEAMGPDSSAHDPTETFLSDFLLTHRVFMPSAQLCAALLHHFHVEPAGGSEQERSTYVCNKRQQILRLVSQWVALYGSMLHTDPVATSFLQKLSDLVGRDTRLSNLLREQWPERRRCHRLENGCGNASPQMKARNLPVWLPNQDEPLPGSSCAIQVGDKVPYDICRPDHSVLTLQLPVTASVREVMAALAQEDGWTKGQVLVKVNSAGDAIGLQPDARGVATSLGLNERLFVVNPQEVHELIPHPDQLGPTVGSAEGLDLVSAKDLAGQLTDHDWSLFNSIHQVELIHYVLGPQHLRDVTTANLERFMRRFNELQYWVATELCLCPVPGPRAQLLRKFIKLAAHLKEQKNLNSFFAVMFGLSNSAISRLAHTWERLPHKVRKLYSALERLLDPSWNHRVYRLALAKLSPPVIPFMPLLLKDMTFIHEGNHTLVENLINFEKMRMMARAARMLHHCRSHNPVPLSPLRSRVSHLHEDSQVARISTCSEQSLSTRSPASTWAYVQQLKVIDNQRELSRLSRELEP

[17] = biological target: Rap guanine nucleotide exchange factor 4 (Homo sapiens) (UniProt Q8WZA2); assay: Confirmatory qHTS for agonist of cAMP-regulated guanine nucleotide exchange factor 4 (EPAC2) (AID 1645884; active = well fitted curve in the direction sought with a large enough effect; an effect the other way counts as inactive or inconclusive;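 note: nucleotide exchange releases bodipy-GDP from Rap1 and this lowers its fluorescence; nearly all actives have a fitted effect of over 65% in size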)
Rap guanine nucleotide exchange factor 4 (Homo sapiens), sequence (Q8WZA2 whole entry, looked up): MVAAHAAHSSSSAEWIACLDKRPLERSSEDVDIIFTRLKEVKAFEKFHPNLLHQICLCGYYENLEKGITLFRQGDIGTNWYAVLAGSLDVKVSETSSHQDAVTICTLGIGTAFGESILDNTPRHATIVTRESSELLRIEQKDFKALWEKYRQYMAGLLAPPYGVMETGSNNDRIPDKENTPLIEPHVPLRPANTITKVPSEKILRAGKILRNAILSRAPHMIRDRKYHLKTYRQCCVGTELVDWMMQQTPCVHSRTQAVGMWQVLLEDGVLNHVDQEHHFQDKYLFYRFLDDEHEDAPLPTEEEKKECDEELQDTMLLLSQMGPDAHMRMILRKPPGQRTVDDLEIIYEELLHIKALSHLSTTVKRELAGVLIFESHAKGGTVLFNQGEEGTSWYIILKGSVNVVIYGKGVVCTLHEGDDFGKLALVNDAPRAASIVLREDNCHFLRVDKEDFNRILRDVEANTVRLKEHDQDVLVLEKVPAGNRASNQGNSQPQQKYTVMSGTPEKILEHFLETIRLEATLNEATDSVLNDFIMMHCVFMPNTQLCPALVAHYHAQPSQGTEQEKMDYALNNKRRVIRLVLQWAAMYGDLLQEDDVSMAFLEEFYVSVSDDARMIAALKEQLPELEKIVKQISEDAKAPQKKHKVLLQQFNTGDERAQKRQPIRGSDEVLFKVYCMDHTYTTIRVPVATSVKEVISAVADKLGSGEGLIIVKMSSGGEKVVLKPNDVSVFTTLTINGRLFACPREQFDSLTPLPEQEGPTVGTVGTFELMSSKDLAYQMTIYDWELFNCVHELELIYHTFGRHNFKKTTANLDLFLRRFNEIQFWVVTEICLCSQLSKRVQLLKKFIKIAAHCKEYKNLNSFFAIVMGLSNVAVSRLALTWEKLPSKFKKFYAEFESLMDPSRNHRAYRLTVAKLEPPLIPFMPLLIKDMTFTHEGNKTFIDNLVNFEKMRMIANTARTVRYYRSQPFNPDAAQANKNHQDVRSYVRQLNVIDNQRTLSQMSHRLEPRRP

[18] = biological target: Rap guanine nucleotide exchange factor 4 (Homo sapiens) (UniProt Q8WZA2); assay: Confirmatory qHTS for antagonist of cAMP-regulated guanine nucleotide exchange factor 4 (EPAC2) (AID 1645885; active = well fitted curve in the direction sought with a large enough effect; an effect the other way counts as inactive or inconclusive; note: potency is the fitted concentration of half-maximal effect; nearly all actives have a fitted effect of over 25% in size)
[19] = biological target: Rap guanine nucleotide exchange factor 3 (Homo sapiens) (UniProt O95398); assay: Counterscreen qHTS for antagonist of cAMP-regulated guanine nucleotide exchange factor 3 (EPAC1) (AID 1645888; active = well fitted curve in the direction sought with a large enough effect; an effect the other way counts as inactive or inconclusive;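 note: fluorescence loss as bound BODIPY-GDP is released from Rap1B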)
Summary of the method: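 Rap1B–BODIPY-GDP (250 nM) with 50 uM GDP; compounds pin-transferred to 9.74 nM–152 uM final (activator) or from 7.32 nM upwards (inhibitor). Fluorescence Ex/Em 480/540 nm read at 5 and 30 min, then after adding cAMP or buffer, at room temperature.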

[20] = biological target: Cytochrome P450 2C19 (Homo sapiens) (UniProt P33261); assay: qHTS Assay for Inhibitors and Substrates of Cytochrome P450 2C19 (AID 899; active = well fitted curve in the direction sought with a large enough effect; an effect the other way counts as inactive or inconclusive; note: potency is the fitted concentration of half-maximal effect; nearly all actives have a fitted effect of over 60% in size)
Cytochrome P450 2C19 (Homo sapiens), sequence (P33261 whole entry, looked up): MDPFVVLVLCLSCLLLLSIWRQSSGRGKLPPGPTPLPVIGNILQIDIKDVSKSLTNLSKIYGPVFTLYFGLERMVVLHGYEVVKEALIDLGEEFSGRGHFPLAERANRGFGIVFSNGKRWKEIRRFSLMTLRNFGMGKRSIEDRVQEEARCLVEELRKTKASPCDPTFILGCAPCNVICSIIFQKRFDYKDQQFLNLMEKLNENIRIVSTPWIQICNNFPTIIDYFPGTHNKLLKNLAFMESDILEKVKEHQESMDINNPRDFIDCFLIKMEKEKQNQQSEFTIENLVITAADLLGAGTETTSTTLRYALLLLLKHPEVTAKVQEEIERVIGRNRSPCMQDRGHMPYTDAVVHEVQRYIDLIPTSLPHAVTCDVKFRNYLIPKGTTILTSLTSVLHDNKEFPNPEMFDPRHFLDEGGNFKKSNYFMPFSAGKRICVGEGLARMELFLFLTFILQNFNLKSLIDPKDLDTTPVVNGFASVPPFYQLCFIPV
Summary of the method: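 5 nM human CYP2C19 with 10uM Luciferin-H EGE (at KM) in 50mM KPO4, compound preincubated 10 min at 37C, then NADPH regeneration for 60 min at 37C. Luciferin read by luminescence after detection reagent; normalized to 57uM ketoconazole as full inhibition.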

[21] = qHTS profiling of the MIPE4 collection as inhibitors of Plasmodium falciparum (DD2) proliferation (AID 743345; call rule not given here); conditions: P. falciparum Dd2 in erythrocytes, SYBR Green DNA, 72 h; at 28.5 µM (top of the series) unless noted
Summary of the method: as §1

[22] = qHTS profiling of the MIPE4 collection as inhibitors of Plasmodium falciparum (DD2) proliferation (Rep 2) (AID 743346; call rule not given here); conditions: P. falciparum Dd2 in erythrocytes, SYBR Green DNA, 72 h; at 28.5 µM (top of the series) unless noted
Summary of the method: as §1

[23] = Primary qHTS to identify inhibitors of SARS-CoV-2 cell entry (AID 1645846); conditions: activity change, negative = inhibition: at 57.1 µM (top of the series) unless noted; note: nearly all actives have a fitted effect of over 45% in size
Summary of the method: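 HEK293 cells stably expressing human ACE2, pre-treated 1 h with compound, then infected with MLV particles pseudotyped with Wuhan-Hu-1 spike (C-terminal 19-aa truncation). Luciferase luminescence after 48 h at 37 °C, normalised to spike PP and bald PP.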

[24] = biological target: Ubiquitin carboxyl-terminal hydrolase 1 (Homo sapiens) (UniProt O94782); assay: Inhibitors of USP1/UAF1: Pilot qHTS (AID 504865; active = well fitted curve in the direction sought with a large enough effect; an effect the other way counts as inactive or inconclusive;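 note: rhodamine fluorescence freed from ubiquitin-rhodamine substrate followed over time; top concentration of the series differs between compounds; nearly all actives have a fitted effect of over 35% in size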)
Ubiquitin carboxyl-terminal hydrolase 1 (Homo sapiens), sequence (O94782 whole entry, looked up): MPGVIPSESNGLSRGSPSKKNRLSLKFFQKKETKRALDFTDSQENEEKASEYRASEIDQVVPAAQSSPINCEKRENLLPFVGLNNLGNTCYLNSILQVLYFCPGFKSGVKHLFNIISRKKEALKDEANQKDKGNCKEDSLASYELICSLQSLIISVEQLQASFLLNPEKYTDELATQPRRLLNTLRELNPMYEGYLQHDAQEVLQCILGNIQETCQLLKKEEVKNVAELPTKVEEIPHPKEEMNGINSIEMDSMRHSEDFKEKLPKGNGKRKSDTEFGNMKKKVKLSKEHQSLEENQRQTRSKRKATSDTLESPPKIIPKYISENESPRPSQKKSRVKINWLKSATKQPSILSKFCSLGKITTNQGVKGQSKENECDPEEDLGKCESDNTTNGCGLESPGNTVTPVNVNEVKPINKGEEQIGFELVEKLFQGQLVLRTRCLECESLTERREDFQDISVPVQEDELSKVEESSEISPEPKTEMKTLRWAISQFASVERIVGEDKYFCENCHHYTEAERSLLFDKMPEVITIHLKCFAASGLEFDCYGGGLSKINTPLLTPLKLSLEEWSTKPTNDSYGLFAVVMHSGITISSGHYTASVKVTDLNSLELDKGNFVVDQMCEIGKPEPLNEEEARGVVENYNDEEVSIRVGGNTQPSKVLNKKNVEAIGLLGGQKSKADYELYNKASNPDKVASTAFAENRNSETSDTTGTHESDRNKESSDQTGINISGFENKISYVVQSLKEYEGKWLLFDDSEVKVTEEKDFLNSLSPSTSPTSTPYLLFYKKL
Summary of the method: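 USP1/UAF1 complex at 1 nM preincubated 15 min at room temperature with compound, then Ub-Rho substrate added at 150 nM final. Fluorescence (480/540 nm) read kinetically in 50 mM HEPES pH 7.8, 0.5 mM EDTA, 1 mM TCEP, 0.1 mg/ml BSA, 0.01% Tween-20.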

[25] = measured here: cell count channel max response
[26] = measured here: lipid channel max response

**Q.** Which results are given for CC[C@@H]([C@H](C)O)n1ncn(-c2ccc(N3CCN(c4ccc(OCC5CO[C@@](Cn6cncn6)(c6ccc(F)cc6F)C5)cc4)CC3)cc2)c1=O (stereo partly specified)?
**A.** Potency [1]: inactive; Potency [2]: inactive; Potency [3]: inactive; Potency [4]: inactive; Potency [5]: inactive

**Q.** Which Potency [1] does the source give for C/C=C1/CN2CC[C@]34C(=C(C=O)[C@@H]1C[C@H]23)Nc1c(O)cccc14 here?
**A.** inactive

**Q.** And the Potency [2]?
**A.** inactive

**Q.** And the Potency [3]?
**A.** inactive

**Q.** And the Potency [4]?
**A.** inactive

**Q.** And the Potency [6]?
**A.** inactive

**Q.** Which results are given for CN1C(=O)C[C@H](C(=O)N[C@@H](Cc2cnc[nH]2)C(=O)N2CCC[C@@H]2C(N)=O)NC1=O?
**A.** parasite growth, % of DMSO control [7]: 86%; growth, % of control [8]: 48.7%; Potency [1]: inactive; Potency [2]: inactive; Potency [3]: inactive; Potency [4]: inactive; Potency [9]: 19.2 µM (active); Potency [10]: 0.961 µM (active)

**Q.** For Clc1ccc(COC(Cn2ccnc2)c2ccc(Cl)cc2Cl)c(Cl)c1 (stereo unspecified), which outcome [11] is on record?
**A.** inactive

**Q.** And the Potency [12]?
**A.** > 20.6 µM (inactive)

**Q.** What about the Potency [13] of the same compound?
**A.** inactive

**Q.** And the outcome [14]?
**A.** inactive

**Q.** And the activity change, negative = inhibition ([15]; at 57.5 µM (top of the series))?
**A.** 3.93% (inactive)

**Q.** What about the max response [15, 25] of the same compound?
**A.** -9.24%

**Q.** And the max response [15, 26]?
**A.** -3.69%

**Q.** What about the Potency [1] of the same compound?
**A.** inactive

**Q.** What about the Potency [2] of the same compound?
**A.** inactive

**Q.** And the Potency [3]?
**A.** inactive

**Q.** What about the Potency [4] of the same compound?
**A.** inactive

**Q.** And the Potency [5]?
**A.** inactive

**Q.** And the outcome [16]?
**A.** inactive

**Q.** What about the outcome [17] of the same compound?
**A.** inactive

**Q.** And the Potency [18]?
**A.** 49.4 µM (active) and 21.3 µM (active)

**Q.** What about the outcome [19] of the same compound?
**A.** inactive

**Q.** Which results are given for CC(C)(C)OC(=O)N[C@H]1CCCCCC=C[C@@H]2C[C@@]2(C(=O)NS(=O)(=O)C2CC2)NC(=O)[C@@H]2C[C@@H](OC(=O)N3Cc4cccc(F)c4C3)CN2C1=O?
**A.** Potency [1]: inactive; Potency [2]: inactive; Potency [3]: inactive; Potency [4]: inactive; Potency [5]: inactive

**Q.** Which Potency [20] does the source give for O=C1C[C@@H](c2ccc(O)cc2)Oc2cc(O)cc(O)c21 here?
**A.** 7.94 µM (active)

**Q.** What about the activity change, negative = inhibition ([15]; at 25.7 µM (top of the series)) of the same compound?
**A.** 0.577% (inactive)

**Q.** What about the max response [15, 25] of the same compound?
**A.** -18.3%

**Q.** What about the max response [15, 26] of the same compound?
**A.** -14.1%

**Q.** What about the parasite growth remaining, % of DMSO control (lower = more inhibition) [21] of the same compound?
**A.** 72.2%

**Q.** What about the parasite growth, % of control (lower = inhibition) [22] of the same compound?
**A.** 56.8%

**Q.** And the Potency [1]?
**A.** inactive

**Q.** And the Potency [2]?
**A.** inactive

**Q.** And the Potency [3]?
**A.** inactive

**Q.** What about the Potency [4] of the same compound?
**A.** inactive

**Q.** And the Potency [5]?
**A.** inactive

**Q.** What about the Potency [23] of the same compound?
**A.** inactive

**Q.** With O=c1ccc2c(O)c3ccoc3cc2o1 as the compound, how does the Potency [13] read?
**A.** inactive

**Q.** What about the outcome [14] of the same compound?
**A.** inactive

**Q.** What about the activity change, negative = inhibition ([15]; at 57.5 µM (top of the series)) of the same compound?
**A.** 15.3% (inactive)

**Q.** What about the max response [15, 25] of the same compound?
**A.** 7.8%

**Q.** And the max response [15, 26]?
**A.** 27.4%

**Q.** And the Potency [24]?
**A.** inactive

**Q.** And the Potency [1]?
**A.** inactive

**Q.** And the Potency [2]?
**A.** inactive

**Q.** And the Potency [3]?
**A.** inactive

**Q.** And the Potency [4]?
**A.** inactive

**Q.** What does the source list for COc1ccc(S(=O)(=O)Nc2cc(-c3c(O)ccc4ccccc34)c(O)c3ccccc23)cc1?
**A.** Potency [1]: inactive; Potency [2]: inactive; Potency [3]: inactive; Potency [4]: inactive; Potency [5]: inactive
